Our source for the binding signal values is article PMC11006913.

Positions count from the first letter of the chain named.

Holding throughout (test): PBM; 200 nM protein, PBS
Holding throughout (conditions): dsDNA, one strand shown

For experiment [1], the target named is T1, SIX6 (Homo sapiens, UniProt O95475 114-200, T165P).
T1 sequence: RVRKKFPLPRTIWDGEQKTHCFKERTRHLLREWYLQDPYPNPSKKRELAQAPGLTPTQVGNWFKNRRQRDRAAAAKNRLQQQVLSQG

For experiment [2], the target named is T2, SIX6 (Homo sapiens, UniProt O95475 114-200, H141N).
T2 sequence: T1 sequence with H28N, P52T

For experiment [3], the target named is T3, SIX6 (Homo sapiens, UniProt O95475 114-200, L167M).
T3 sequence: T1 sequence with P52T, L54M

Experiment [4] deals with T4, SIX6 (Homo sapiens, UniProt O95475 114-200, T139Q).
T4 sequence: T1 sequence with T26Q, P52T

Experiment [5] has as its target T5, SIX6 (Homo sapiens, UniProt O95475 114-200, T165G).
T5 sequence: T1 sequence with P52G

Experiment [6] has as its target T6, SIX6 (Homo sapiens, UniProt O95475 114-200, T165A).
T6 sequence: T1 sequence with P52A

Experiment [7] addresses T7, SIX6 (Homo sapiens, UniProt O95475 114-200, L167V).
T7 sequence: T1 sequence with P52T, L54V

The target of experiment [8] is PRRX1 (Homo sapiens, UniProt P54821 80-166, F113S).
The target in experiment [9] is PRRX1 (Homo sapiens, UniProt P54821 80-166).
For experiment [10], the target named is T8, PAX4 (Homo sapiens, UniProt O43316 9-242).
T8 sequence: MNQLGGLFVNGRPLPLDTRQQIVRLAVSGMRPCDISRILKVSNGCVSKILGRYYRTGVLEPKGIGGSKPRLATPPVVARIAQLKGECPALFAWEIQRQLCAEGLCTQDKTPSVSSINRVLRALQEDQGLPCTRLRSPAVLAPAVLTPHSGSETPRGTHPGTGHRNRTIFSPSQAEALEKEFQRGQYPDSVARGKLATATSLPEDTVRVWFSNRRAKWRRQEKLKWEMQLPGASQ

A further experiment concerns the target PITX2 (Homo sapiens, UniProt Q99697 72-157).
In experiment [11] the target is T9, PAX4 (Homo sapiens, UniProt O43316 9-242, F177V).
T9 sequence: T8 sequence with F169V

The target of experiment [12] is T10, PAX4 (Homo sapiens, UniProt O43316 9-242, F177Y).
T10 sequence: T8 sequence with F169Y

Experiment [13] has as its target T11, PAX4 (Homo sapiens, UniProt O43316 9-242, R227W).
T11 sequence: T8 sequence with R219W

For a further experiment, the target named is T12, VENTX (Homo sapiens, UniProt O95231 78-163, Y115F).
T12 sequence: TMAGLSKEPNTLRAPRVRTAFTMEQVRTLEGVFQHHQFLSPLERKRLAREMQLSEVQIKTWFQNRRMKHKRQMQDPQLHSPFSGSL

The target of experiment [14] is ALX1 (Homo sapiens, UniProt Q15699 118-204, L144V).
The target of experiment [15] is ALX1 (Homo sapiens, UniProt Q15699 118-204, L144R).
Experiment [16] has as its target ALX1 (Homo sapiens, UniProt Q15699 118-204).

ALX1 (Homo sapiens, UniProt Q15699 118-204), sequence (Q15699 118-204): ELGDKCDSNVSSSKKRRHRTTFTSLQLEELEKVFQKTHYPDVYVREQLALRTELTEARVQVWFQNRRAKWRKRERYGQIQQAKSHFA
PRRX1 (Homo sapiens, UniProt P54821 80-166), sequence (P54821 80-166): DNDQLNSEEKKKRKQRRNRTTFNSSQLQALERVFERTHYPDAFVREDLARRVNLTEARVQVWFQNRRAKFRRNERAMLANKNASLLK
PRRX1 (Homo sapiens, UniProt P54821 80-166, F113S), sequence (P54821 80-166 F113S): as the sequence (P54821 80-166) above, with F34S counted along it
ALX1 (Homo sapiens, UniProt Q15699 118-204, L144R), sequence (Q15699 118-204 L144R): as the sequence (Q15699 118-204) above, with L27R counted along it
ALX1 (Homo sapiens, UniProt Q15699 118-204, L144V), sequence (Q15699 118-204 L144V): as the sequence (Q15699 118-204) above, with L27V counted along it

For CCGGATAC, the binding signal in the experiment with SIX6 [1] is 9.26 upbm affinity estimate (log intensity, higher = more binding, comparable within an allelic series).
Consider GCTATCAC, for which the binding signal in the experiment with SIX6 [1] was 9.24 upbm affinity estimate (log intensity, higher = more binding, comparable within an allelic series).
In the case of CGGATACC, the binding signal with SIX6 [1] is 9.26 upbm affinity estimate (log intensity, higher = more binding, comparable within an allelic series).
Consider GCGGATCC, for which, in the experiment with SIX6 [1], the binding signal is 9.05 upbm affinity estimate (log intensity, higher = more binding, comparable within an allelic series).
Turning to AAGGATCC, the binding signal with SIX6 [1] is 9.15 upbm affinity estimate (log intensity, higher = more binding, comparable within an allelic series).
As for GCGATACC, the binding signal with SIX6 [2] is 11 upbm affinity estimate (log intensity, higher = more binding, comparable within an allelic series); with SIX6 [1], 9.27 upbm affinity estimate (log intensity, higher = more binding, comparable within an allelic series); in the experiment with SIX6 [3], 10.3 upbm affinity estimate (log intensity, higher = more binding, comparable within an allelic series); with SIX6 [4], 11.1 upbm affinity estimate (log intensity, higher = more binding, comparable within an allelic series).
On to GGATCCAC, for which, in the experiment with SIX6 [1], the binding signal was 9.18 upbm affinity estimate (log intensity, higher = more binding, comparable within an allelic series).
On to AACGATAC, for which the binding signal in the experiment with SIX6 [2] is 11.1 upbm affinity estimate (log intensity, higher = more binding, comparable within an allelic series); with SIX6 [5], 11.2 upbm affinity estimate (log intensity, higher = more binding, comparable within an allelic series); in the experiment with SIX6 [4] it was 11.2 upbm affinity estimate (log intensity, higher = more binding, comparable within an allelic series); with SIX6 [6] it was 11 upbm affinity estimate (log intensity, higher = more binding, comparable within an allelic series); in the experiment with SIX6 [7] it was 10.9 upbm affinity estimate (log intensity, higher = more binding, comparable within an allelic series).
Turning to CCGATCCG, the binding signal with SIX6 [1] was 9.19 upbm affinity estimate (log intensity, higher = more binding, comparable within an allelic series).
CGTCACCC: the binding signal with PRRX1 [8] was 9.47 upbm affinity estimate (log intensity, higher = more binding, comparable within an allelic series); with PRRX1 [9] it was 9.31 upbm affinity estimate (log intensity, higher = more binding, comparable within an allelic series).
Regarding CCGTATCC, the binding signal with SIX6 [1] was 9.24 upbm affinity estimate (log intensity, higher = more binding, comparable within an allelic series).
With ACTACAAT, in the experiment with SIX6 [1], the binding signal was 10.1 upbm affinity estimate (log intensity, higher = more binding, comparable within an allelic series).
In the case of CAGGATCA, the binding signal in the experiment with SIX6 [1] is 9.29 upbm affinity estimate (log intensity, higher = more binding, comparable within an allelic series).
For ACGGATCG, the binding signal with SIX6 [1] is 9.19 upbm affinity estimate (log intensity, higher = more binding, comparable within an allelic series).
With GATATGGC, the binding signal with SIX6 [1] is 9.27 upbm affinity estimate (log intensity, higher = more binding, comparable within an allelic series).
ACCGATCG: the binding signal in the experiment with SIX6 [1] is 9.18 upbm affinity estimate (log intensity, higher = more binding, comparable within an allelic series).
On the same count and under the same terms, next, GGGGATAC: 9.17 upbm affinity estimate (log intensity, higher = more binding, comparable within an allelic series); GATCCCCA: 9.34 upbm affinity estimate (log intensity, higher = more binding, comparable within an allelic series).
Take TCTGATCA: the binding signal was 10.5 upbm affinity estimate (log intensity, higher = more binding, comparable within an allelic series) with PAX4 [10]; 9.44 upbm affinity estimate (log intensity, higher = more binding, comparable within an allelic series) with PITX2; 9.89 upbm affinity estimate (log intensity, higher = more binding, comparable within an allelic series) with PAX4 [11]; 9.94 upbm affinity estimate (log intensity, higher = more binding, comparable within an allelic series) in the experiment with PAX4 [12]; 9.94 upbm affinity estimate (log intensity, higher = more binding, comparable within an allelic series) with PAX4 [13].
As for CCGGATCG, the binding signal with SIX6 [1] is 9.19 upbm affinity estimate (log intensity, higher = more binding, comparable within an allelic series).
For the sequence GCCGATAC, the binding signal in the experiment with SIX6 [1] was 9.22 upbm affinity estimate (log intensity, higher = more binding, comparable within an allelic series).
Consider GGGATCAC, for which the binding signal with SIX6 [1] is 9.32 upbm affinity estimate (log intensity, higher = more binding, comparable within an allelic series); with SIX6 [4] it was 11.1 upbm affinity estimate (log intensity, higher = more binding, comparable within an allelic series).
Turning to GACGATCC, in the experiment with SIX6 [1], the binding signal was 9.26 upbm affinity estimate (log intensity, higher = more binding, comparable within an allelic series).
In the case of CAGGGATC, the binding signal with SIX6 [1] was 9.11 upbm affinity estimate (log intensity, higher = more binding, comparable within an allelic series).
Consider ATCGATCA, for which, in the experiment with VENTX, the binding signal is 9.96 upbm affinity estimate (log intensity, higher = more binding, comparable within an allelic series).
In the case of ATTTTTAC, in the experiment with PAX4 [10], the binding signal was 10.5 upbm affinity estimate (log intensity, higher = more binding, comparable within an allelic series).
Regarding ACGGATAA, the binding signal with PAX4 [10] was 10.8 upbm affinity estimate (log intensity, higher = more binding, comparable within an allelic series); in the experiment with ALX1 [14], 8.5 upbm affinity estimate (log intensity, higher = more binding, comparable within an allelic series); with ALX1 [15], 8.23 upbm affinity estimate (log intensity, higher = more binding, comparable within an allelic series); in the experiment with PAX4 [11] it was 10.1 upbm affinity estimate (log intensity, higher = more binding, comparable within an allelic series); with PAX4 [12] it was 10.2 upbm affinity estimate (log intensity, higher = more binding, comparable within an allelic series); with ALX1 [16] it was 8.73 upbm affinity estimate (log intensity, higher = more binding, comparable within an allelic series).
As for AAATCGGT, the binding signal with VENTX was 9.94 upbm affinity estimate (log intensity, higher = more binding, comparable within an allelic series).
On the same count and under the same terms, next, CGATTAGA: 10.8 upbm affinity estimate (log intensity, higher = more binding, comparable within an allelic series).
Take CGGGTATC: the binding signal was 9.28 upbm affinity estimate (log intensity, higher = more binding, comparable within an allelic series) with SIX6 [1] and 11.1 upbm affinity estimate (log intensity, higher = more binding, comparable within an allelic series) with SIX6 [4].
Take GATTTTCA: the binding signal with PAX4 [10] is 10.7 upbm affinity estimate (log intensity, higher = more binding, comparable within an allelic series).
As for AATCGGTC, the binding signal with VENTX was 10.1 upbm affinity estimate (log intensity, higher = more binding, comparable within an allelic series).
For CCCGATAC, the binding signal in the experiment with SIX6 [1] is 9.17 upbm affinity estimate (log intensity, higher = more binding, comparable within an allelic series).
Regarding GAGGATCC, the binding signal with SIX6 [1] was 9.19 upbm affinity estimate (log intensity, higher = more binding, comparable within an allelic series).
